Experiments:
Assay in all cases: log2 ratio of Biotin-Ahx-Ub-VS probe labelling (fragment/DMSO); higher = less target engagement (more negative = stronger competition), active = hit call of the paper (q ≤ 0.05, log2 ratio ≤ -1)
Details in all cases: compound concentration: 200 uM; treatment time: 3 h
[1] = target: T1, OTUD6B (UniProt Q8N6M0)
T1 sequence (whole entry): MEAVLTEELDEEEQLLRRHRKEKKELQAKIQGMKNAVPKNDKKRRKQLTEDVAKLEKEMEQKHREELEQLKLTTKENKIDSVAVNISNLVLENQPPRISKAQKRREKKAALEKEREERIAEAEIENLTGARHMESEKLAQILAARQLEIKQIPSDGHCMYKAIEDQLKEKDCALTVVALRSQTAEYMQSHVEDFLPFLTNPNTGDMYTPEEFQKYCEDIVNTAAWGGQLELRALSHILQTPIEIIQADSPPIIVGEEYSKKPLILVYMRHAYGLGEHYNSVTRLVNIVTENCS
Procedure, shortened: (§1)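 Each value is an average log2 ratio of fragment to vehicle, tested by unpaired t-test. The underlying Spectronaut label-free quantities were global-median-normalised, and only proteins with ≥2 unique peptides were included. Triplicate HEK293T lysate samples (495 µg) were exposed to fragment at 200 µM or vehicle for 3 h, then to Biotin-Ahx-Ub-VS at 0.5 µM final for 1 h, before NeutrAvidin enrichment of labelled DUBs, LysC and trypsin digestion, and diaPASEF LC-MS/MS.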

[2] = target: T2, OTUD7B (UniProt Q6GQQ9)
T2 sequence (whole entry): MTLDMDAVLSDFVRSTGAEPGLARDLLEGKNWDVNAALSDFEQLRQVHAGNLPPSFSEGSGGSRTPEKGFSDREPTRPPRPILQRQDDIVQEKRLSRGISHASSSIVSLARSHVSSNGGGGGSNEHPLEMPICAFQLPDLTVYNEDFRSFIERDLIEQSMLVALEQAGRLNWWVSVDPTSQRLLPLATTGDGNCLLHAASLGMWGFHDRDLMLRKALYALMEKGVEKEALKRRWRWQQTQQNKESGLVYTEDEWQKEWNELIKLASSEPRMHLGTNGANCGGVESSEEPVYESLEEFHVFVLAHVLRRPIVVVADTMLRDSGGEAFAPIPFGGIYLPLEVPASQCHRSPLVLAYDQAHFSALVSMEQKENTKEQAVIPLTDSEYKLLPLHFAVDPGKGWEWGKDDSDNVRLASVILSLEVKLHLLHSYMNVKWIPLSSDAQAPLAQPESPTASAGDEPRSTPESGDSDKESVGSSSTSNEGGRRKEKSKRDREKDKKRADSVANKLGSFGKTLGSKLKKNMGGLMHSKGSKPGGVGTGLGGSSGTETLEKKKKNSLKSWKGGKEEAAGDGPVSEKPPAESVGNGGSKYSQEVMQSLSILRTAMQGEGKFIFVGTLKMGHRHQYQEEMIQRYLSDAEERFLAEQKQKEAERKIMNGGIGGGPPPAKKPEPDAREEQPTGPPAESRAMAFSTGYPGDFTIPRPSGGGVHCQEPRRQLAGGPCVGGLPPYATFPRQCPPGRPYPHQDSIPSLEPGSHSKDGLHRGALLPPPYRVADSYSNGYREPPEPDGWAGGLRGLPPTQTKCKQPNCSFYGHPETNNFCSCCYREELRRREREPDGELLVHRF
Procedure, shortened: as §1

[3] = target: PRPF8 (UniProt Q6P2Q9)
Procedure, shortened: as §1

[4] = target: T3, PSMD7 (UniProt P51665)
T3 sequence (whole entry): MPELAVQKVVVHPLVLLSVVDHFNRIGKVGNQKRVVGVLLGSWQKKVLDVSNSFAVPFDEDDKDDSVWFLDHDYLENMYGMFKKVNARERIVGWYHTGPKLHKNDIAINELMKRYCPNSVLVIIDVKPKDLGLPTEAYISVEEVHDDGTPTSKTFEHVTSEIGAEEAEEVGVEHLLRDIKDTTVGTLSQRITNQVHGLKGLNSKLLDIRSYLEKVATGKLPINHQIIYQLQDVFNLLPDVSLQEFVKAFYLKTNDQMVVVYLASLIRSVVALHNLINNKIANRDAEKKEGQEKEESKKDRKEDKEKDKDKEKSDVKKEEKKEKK
Procedure, shortened: as §1

[5] = target: UCHL1 (UniProt P09936)
Chain of UCHL1 (P09936 whole entry, looked up): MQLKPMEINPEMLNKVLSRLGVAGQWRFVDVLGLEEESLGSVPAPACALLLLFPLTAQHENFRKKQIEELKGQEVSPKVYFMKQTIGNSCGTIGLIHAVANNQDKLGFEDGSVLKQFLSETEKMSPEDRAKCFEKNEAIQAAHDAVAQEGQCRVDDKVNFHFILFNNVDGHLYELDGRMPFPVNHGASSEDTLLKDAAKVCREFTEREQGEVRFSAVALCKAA
Procedure, shortened: as §1

[6] = target: T4, UCHL3 (UniProt P15374)
T4 sequence (whole entry): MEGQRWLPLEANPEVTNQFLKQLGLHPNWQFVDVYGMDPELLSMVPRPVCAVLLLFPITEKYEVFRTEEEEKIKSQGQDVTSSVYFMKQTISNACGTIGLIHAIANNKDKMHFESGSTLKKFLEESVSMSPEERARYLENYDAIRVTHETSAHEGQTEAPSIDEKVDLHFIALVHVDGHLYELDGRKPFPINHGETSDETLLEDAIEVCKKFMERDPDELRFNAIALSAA
Procedure, shortened: as §1

[7] = target: T5, UCHL5 (UniProt Q9Y5K5)
T5 sequence (whole entry): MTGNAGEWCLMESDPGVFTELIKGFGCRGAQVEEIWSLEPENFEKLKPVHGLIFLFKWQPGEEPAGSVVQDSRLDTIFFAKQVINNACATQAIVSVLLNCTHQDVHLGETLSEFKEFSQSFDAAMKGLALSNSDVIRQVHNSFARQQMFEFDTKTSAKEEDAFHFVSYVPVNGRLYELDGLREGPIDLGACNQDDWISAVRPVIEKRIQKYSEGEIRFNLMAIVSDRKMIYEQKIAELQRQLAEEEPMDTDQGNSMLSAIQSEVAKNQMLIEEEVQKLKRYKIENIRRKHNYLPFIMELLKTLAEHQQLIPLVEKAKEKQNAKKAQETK
Procedure, shortened: as §1

[8] = target: USP10 (UniProt Q14694)
Chain of USP10 (Q14694 whole entry): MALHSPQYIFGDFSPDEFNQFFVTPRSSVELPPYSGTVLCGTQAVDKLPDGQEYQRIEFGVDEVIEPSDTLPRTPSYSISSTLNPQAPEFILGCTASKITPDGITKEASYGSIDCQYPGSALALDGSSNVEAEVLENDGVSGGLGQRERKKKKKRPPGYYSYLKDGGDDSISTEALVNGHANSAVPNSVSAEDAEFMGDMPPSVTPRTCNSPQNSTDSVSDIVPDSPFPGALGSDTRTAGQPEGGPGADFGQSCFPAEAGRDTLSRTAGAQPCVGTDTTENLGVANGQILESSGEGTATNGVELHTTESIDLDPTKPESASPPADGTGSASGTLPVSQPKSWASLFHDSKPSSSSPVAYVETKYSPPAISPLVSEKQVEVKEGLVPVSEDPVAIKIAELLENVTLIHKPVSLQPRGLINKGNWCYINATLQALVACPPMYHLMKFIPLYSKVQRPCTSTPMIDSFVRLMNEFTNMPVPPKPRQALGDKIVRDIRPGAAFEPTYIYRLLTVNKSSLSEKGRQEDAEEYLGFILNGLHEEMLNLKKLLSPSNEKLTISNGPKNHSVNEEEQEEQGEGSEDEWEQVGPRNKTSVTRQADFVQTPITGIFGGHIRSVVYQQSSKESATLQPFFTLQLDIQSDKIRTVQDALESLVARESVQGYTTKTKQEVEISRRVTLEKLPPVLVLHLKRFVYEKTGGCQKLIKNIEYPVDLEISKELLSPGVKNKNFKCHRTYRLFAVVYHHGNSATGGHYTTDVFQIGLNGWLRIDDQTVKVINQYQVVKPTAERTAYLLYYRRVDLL
Procedure, shortened: as §1

[9] = target: T6, USP15 (UniProt Q9Y4E8)
T6 sequence (whole entry): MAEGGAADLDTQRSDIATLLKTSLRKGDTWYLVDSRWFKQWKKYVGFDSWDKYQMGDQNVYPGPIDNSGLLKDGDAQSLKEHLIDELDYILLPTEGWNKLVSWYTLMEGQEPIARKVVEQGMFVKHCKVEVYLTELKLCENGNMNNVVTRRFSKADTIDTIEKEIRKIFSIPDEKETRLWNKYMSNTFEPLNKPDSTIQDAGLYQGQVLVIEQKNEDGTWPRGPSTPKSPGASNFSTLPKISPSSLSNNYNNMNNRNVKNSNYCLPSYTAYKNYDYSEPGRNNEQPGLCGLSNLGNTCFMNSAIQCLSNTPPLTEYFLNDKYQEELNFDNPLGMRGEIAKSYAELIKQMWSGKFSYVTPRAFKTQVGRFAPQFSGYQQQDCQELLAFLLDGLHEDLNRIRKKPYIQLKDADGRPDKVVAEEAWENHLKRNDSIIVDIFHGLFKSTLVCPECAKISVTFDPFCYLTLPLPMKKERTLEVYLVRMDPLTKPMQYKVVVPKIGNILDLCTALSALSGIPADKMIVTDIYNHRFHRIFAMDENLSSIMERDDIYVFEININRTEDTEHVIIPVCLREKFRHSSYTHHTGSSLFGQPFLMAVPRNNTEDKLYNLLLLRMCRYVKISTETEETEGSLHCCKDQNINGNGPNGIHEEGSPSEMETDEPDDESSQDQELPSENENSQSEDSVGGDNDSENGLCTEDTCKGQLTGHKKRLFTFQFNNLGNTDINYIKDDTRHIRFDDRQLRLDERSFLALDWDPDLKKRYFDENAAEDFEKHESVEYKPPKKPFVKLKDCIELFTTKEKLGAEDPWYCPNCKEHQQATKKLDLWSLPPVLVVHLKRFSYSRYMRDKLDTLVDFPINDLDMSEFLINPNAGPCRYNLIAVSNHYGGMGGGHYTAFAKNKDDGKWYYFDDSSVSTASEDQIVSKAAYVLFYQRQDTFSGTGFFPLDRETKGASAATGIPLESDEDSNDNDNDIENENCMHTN
Procedure, shortened: as §1

[10] = target: USP16 (UniProt Q9Y5T5)
Chain of USP16 (Q9Y5T5 whole entry, looked up): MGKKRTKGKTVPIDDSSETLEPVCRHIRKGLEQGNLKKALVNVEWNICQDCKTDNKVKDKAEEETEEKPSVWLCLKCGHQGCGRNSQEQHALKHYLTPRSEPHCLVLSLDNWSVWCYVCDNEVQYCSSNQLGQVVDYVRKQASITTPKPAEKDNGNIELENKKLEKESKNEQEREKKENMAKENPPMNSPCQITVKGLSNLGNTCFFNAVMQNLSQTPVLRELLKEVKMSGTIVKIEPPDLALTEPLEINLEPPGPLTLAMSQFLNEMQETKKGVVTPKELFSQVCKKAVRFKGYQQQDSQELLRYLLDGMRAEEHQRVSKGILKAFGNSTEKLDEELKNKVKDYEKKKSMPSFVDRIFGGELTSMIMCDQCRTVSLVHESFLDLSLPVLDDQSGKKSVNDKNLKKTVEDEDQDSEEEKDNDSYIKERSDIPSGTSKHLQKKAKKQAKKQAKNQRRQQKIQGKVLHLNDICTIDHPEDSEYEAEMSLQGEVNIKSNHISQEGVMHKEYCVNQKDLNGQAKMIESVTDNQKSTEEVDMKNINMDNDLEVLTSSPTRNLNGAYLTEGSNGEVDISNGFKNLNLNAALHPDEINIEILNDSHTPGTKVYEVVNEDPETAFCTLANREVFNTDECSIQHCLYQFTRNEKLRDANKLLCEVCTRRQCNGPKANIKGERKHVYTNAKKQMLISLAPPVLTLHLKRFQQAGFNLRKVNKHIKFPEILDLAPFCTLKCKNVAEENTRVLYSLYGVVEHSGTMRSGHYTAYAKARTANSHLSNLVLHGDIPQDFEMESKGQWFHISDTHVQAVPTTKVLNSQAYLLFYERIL
Procedure, shortened: as §1

Measured: log2 ratio of Biotin-Ahx-Ub-VS probe labelling

O=C(CCl)Nc1cc2c(cc1Cl)OCCO2
inactive: [1] -0.0652 | [2] -0.567 | [3] 0.0189 | [4] -0.149 | [6] 0.196 | [7] -0.407 | [8] -0.000247 | [9] -0.202 | [10] 0.406
active: [5] -1.2

Source: the supplement of paper PMC11732987, “Enantioselective OTUD7B fragment discovery through chemoproteomics screening and high-throughput optimisation” (Communications Chemistry, 2025)
